# Reference: article PMC4336329 (PLoS ONE, 2015)
# Hit rate of the full screen: of about 310,000 compounds, about 14,000 (4.5%) showed an effect of 50% or more. The effect is printed as a negative number. Many of the other results were omitted from the sample, so strong results are more common in it than they were.
# Target: human ether-à-go-go-related gene (hERG) potassium channel (human, UniProt Q12809)
# Experiment: primary screen, population patch clamp on CHO cells stably expressing hERG; higher = less effect of the substance
# 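Also: peak tail current of the secondary pulse compared with the same well before compound.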
# Chain of human ether-à-go-go-related gene (hERG) potassium channel (Q12809 whole entry, looked up): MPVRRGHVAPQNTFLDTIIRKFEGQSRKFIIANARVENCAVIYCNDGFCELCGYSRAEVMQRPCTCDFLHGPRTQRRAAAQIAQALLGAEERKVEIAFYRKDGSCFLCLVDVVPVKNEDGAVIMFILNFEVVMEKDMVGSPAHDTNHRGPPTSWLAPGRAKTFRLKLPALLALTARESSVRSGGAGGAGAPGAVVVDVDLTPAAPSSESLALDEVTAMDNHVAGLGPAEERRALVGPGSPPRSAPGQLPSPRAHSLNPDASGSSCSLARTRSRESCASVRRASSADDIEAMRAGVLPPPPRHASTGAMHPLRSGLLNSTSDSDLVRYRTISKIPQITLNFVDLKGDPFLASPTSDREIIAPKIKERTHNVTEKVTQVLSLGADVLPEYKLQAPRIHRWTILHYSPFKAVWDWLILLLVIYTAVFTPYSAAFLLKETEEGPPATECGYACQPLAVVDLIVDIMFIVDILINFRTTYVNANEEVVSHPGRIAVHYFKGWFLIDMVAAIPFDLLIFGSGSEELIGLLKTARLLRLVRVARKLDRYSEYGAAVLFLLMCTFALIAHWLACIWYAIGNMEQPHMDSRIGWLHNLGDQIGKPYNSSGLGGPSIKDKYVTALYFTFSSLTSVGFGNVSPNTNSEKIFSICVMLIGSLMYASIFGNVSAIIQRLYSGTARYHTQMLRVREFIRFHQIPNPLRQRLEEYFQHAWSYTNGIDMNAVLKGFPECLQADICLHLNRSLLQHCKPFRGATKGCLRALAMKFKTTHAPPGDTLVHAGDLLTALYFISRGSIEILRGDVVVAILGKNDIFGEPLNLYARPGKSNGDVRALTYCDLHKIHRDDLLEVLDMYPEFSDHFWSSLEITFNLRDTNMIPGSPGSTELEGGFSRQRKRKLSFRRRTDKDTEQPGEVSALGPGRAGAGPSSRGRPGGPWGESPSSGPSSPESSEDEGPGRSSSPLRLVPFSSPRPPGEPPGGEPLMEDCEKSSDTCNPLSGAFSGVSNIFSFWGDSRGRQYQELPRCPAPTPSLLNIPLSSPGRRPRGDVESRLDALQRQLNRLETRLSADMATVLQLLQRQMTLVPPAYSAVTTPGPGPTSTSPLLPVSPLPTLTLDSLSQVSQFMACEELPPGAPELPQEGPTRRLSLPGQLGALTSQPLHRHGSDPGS
row,SMILES,"hERG current change (%, negative = inhibition) at 10uM"
1,O=C(NCc1csc(-c2ccccc2)n1)c1ccco1,-40%
2,CCc1ccccc1NC(=O)c1cc2ncc(Br)cn2n1,9.22%
3,CCn1ccnc1CN(C)Cc1cn(C)nc1-c1ccccc1F,13.2%
4,COc1ccc(NS(=O)(=O)c2ccc(O)c(NC(=O)c3ccc(S(=O)(=O)N4CCCCCC4)cc3)c2)cc1,1.73%
5,CCN1CCN(CCn2c(=S)[nH]c3ccccc3c2=O)CC1,-10.5%
6,Br.O=C(CN1C2=NCCN2c2ccccc21)C12CC3CC(CC(C3)C1)C2,-72.7%
7,S=c1[nH]nc(-c2ccc(Cl)cc2)n1/N=C/c1ccco1,14.3%
8,COc1cc(NC(=O)Cn2cnc3c(nc4n3CCCCC4)c2=O)cc(OC)c1OC,22.8%
9,O=c1[nH]c2ccccc2nc1C(Cl)c1ccccc1 (stereo not shown),2.52%
10,Cc1cccc(Nc2nc(NCc3ccco3)c3ccccc3n2)c1.Cl,-12.2%
11,CC(C)C(=O)N1CCN(c2ccc(NC(=O)c3ccc(Br)o3)cc2)CC1,-0.0806%
12,CC(C)c1ccc(CN2CCC(Oc3ccc(C(=O)N4CCCC4)cc3)CC2)cc1,-71.6%
13,O=CN1CC(=O)N(c2ccccc2)c2c([nH]c3ccccc23)C1,-23.2%
14,CCCn1ncc(CN2CCC(n3nccc3NC(=O)c3ccccc3Cl)CC2)c1C,-75.8%
15,Cc1ccc(-c2noc(CN3CCN(c4ccccc4F)CC3)n2)cc1,8.71%
16,Cc1noc(C)c1S(=O)(=O)N1CCC(C(=O)N2CCN(c3ccccc3Cl)CC2)CC1,-13.6%
17,O=C(O)C(=O)O.O=S(=O)(c1ccc(Cl)cc1)N(CCCN1CCOCC1)Cc1cccs1,-63.7%
18,Cc1ccccc1OCc1nnc(SCCN2CCCC2)n1-c1ccccc1.Cl,-65.3%
19,CC(C)N(CCNC(=O)c1oc(=O)c2ccccc2c1-c1ccccc1)Cc1ccco1,-67.9%
20,O=C(CN1CCSCC1)N/N=C/c1ccccc1F,0.735%
21,CC1=C(C/C=C(\C)CCCC(C)CCCC(C)CCCC(C)C)C(=O)c2ccccc2C1=O (stereo not shown),25.4%
22,COc1ccccc1-c1cc(C(=O)NC(C)c2ccccc2)no1 (stereo not shown),9.56%
23,CCCN1C2CCCC1CC(NC(=S)Nc1cccc(C)c1)C2 (stereo not shown),-44.5%
24,CC(=O)c1ccccc1OCCCN1CCCCC1.O=C(O)C(=O)O,-31.8%
25,CCn1ncc(CN2CCCC(C(=O)Nc3cccc(-c4cc5ccccc5[nH]4)c3)C2)c1C (stereo not shown),-56.7%
26,Cc1cc(NC(=O)CSc2ccc(-c3ccc(Br)cc3)nn2)no1,11.1%
27,Cc1cc(CN2CCCC(C(=O)Nc3cccc(-n4cccn4)c3)C2)cc(C)c1O (stereo not shown),-42%
28,O=C(c1cccc(S(=O)(=O)N2CCCCC2)c1)N1CCN(S(=O)(=O)c2ccc(F)cc2)CC1,-40.6%
